This passage reports max response and Potency results from PubChem BioAssay (NCATS).

Several values for one entry are separate records, joined by “and”; a condition that tells them apart may be missing. Equal values may be shown once. Inconclusive results are not listed. A number with no mark means an inactive call. Activity calls are given as the source filed them. Calls follow the shape of the dose curve; as a rule, active = well fitted curve in the direction sought with a large enough effect; inconclusive = small, poorly fitted or top-dose-only effect, or another doubt; inactive = no such curve, though single readings can be large or run the other way.
% is scaled to controls: 0 for no effect and ±100 for the full control effect; potency is read from the fitted curve at half-maximal effect.

The assay can be described thus: qHTS Assay for Identifying Gametocytocidal Compounds (AID 743244).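 As to max response: actives lower the fluorescent signal which means gametocytes are killed.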 To be noted: P. falciparum 3D7 stage III-V gametocytes, alamarBlue, 72 h; max response: active compounds read low. The source says:
Malaria cases and deaths have dropped 50% in 29 countries since 2000 due to the combined effects of long-lasting insecticidal bednets, indoor residual spraying, and artemisinin-based combination therapies (ACTs). This success has raised hopes for malaria eradication and consequently stimulated interest in developing new reagents that block gametocyte transmission such as novel and safe gametocytocidal drugs. However, previous drug development efforts have focused primarily on the asexual parasites that cause symptoms, but not malaria transmission. Consequently, patients can remain infectious for weeks after the clearance of asexual parasites and clinical symptoms. To be transmitted from person to person via a mosquito, the parasites must switch from asexual to sexual development and produce male and female gametocytes. Malaria gametocytes consist of five stages (I, II, III, IV and V). The late stage gametocytes (III, IV and V) are difficult to be cultured in vitro and the long lifespan of mature gametocytes allows them being transmitted from host to mosquitoes unless they are completely eliminated by gametocytocidal agents. To identify gametocytocidal compounds which are capable of killing late stage P. falciparum gametocytes, a high throughput gametocyte viability assay was employed. This assay uses oxidoreduction indicator, alamarBlue, as a general measure of metabolic activity of gametocytes. Within live cells, the nonfluorescent resazurin is reduced to resorufin, a bright red fluorescence dye. Fluorescence decreases upon treatment of gametocytocidal compounds. P. falciparum gametocyte (3D7 strain) was used in this study.
The 1536-well gametocycidal viability assay was based on the previous method of Tanaka et al. Stage III-V gametocytes were tested against three compound libraries, including 4265 compounds from NCGC pharmaceutical collection, 400 from Malaria Box library, and 550 from an internal collection of kinase inhibitors. Briefly, 2.5 ul/well incomplete medium was dispensed into each well of 1,536-well plates using the Multidrop Combi followed by 23 nl compound transferring using the NX-TR Pintool (WAKO Scientific Solutions, San Diego, CA). Then, 2.5 ul/well of gametocytes was dispensed with a seeding density of 20,000 cells/well using the Multidrop Combi. The assay plates were incubated for 72 h at 37C with 5% CO2. After addition of 5 ul/well of 2X AlamarBlue dye (Life Technologies, cat. no. DAL1100), the plates were incubated for 24 h at 37C with 5% CO2 and then were read in a fluorescence detection mode (Ex = 525 nm, Em = 598 nm) on a ViewLux plate reader (PerkinElmer).
As for `C[N+]1(C)CCOC(O)(c2ccc(-c3ccc(C4(O)C[N+](C)(C)CCO4)cc3)cc2)C1` (stereo not given), the max response was 5.92%.
For `C[N+](C)(C)CCOC(=O)CBr`, the max response was 20.4%.
With `C[C@@H]([C@H](O)c1ccccc1)N(C)C`, the max response was 8.71%.
`O=C1C2CC=CCC2C(=O)N1SC(Cl)(Cl)Cl` (stereo not given): the max response was -3.19%.
Consider `OC1CCCCC1N1CCC(c2ccccc2)CC1` (stereo not given), for which the max response is 6.56%.
In the case of `N#C/C(=C/c1ccc(O)c(O)c1)C(N)=S`, the max response was 27.1%.
On the same count and under the same terms, the same measure for `CCOP(=O)(OCC)O/C(=C/Cl)c1ccc(Cl)cc1Cl`: -0.665%; for `[O]=[Cd]`: 2.29%.
Same read-out and setting: the result for `C#CCN1CC(=O)N(COC(=O)C2C(C=C(C)C)C2(C)C)C1=O` (stereo not given) reads 21.2%; that for `NC(N)=NOCC[C@H](N)C(=O)O`, -9%; that for `C[C@]12CC[C@H]3[C@@H](CCC4=C(Cl)C(=O)CC[C@@]43C)[C@@H]1CC[C@@H]2O`, -5.5%.
For `CCN(CC)CCO[C@H]1CC[C@@]2(C)C(=CC[C@@H]3[C@@H]2CC[C@]2(C)C(=O)CC[C@@H]32)C1`, the max response was -4.56%.
As for `CC(C)Nc1ccc(Nc2ccccc2)cc1`, the Potency was 10 µM (active).
Turning to `CC(N)Cc1c[nH]c2ccc(O)cc12` (stereo not given), the max response was 20.7%.
Turning to `CCON=O`, the max response was -5.54%.
Take `CCN(CC)C(=O)/C(Cl)=C(\C)OP(=O)(OC)OC`: the max response is -6.42%.
Turning to `C[C@H]1CC[C@]2(NC1)O[C@H]1C[C@H]3[C@@H]4CC[C@H]5C[C@@H](O)CC[C@]5(C)[C@H]4CC[C@]3(C)[C@H]1[C@@H]2C`, the max response was 2.92%.
Consider `OC[C@@H](O)[C@H]1O[C@@H]2O[C@H](C(Cl)(Cl)Cl)O[C@@H]2[C@H]1O`, for which the max response is 13.7%.
On the same count and under the same terms, the result for `CC1(C)[C@H](C=C(Cl)Cl)[C@H]1C(=O)OCc1c(F)c(F)cc(F)c1F` reads 0.31%; that for `O=c1[nH]cc(N(CCCl)CCCl)c(=O)[nH]1`, -3.92%; that for `O=C1C=CC(=O)C=C1`, 4.21%.
Still for that read-out and setting: the same measure for `ClC1C(Cl)C(Cl)C(Cl)C(Cl)C1Cl` (stereo not given): 4.65%; for `Cc1ccccc1-n1c(C)nc2ccccc2c1=O`: 5.64% and -12.4%; for `[S]=[Sb](=[S])[S][Sb](=[S])=[S]`: 3.55%.
`CN1CCc2cc(O)cc3c2[C@H]1Cc1ccc(O)c(O)c1-3`: the max response is 32.9%.
On the same count and under the same terms, the same measure for `Cc1cccc(C(C)c2cnc[nH]2)c1C` (stereo not given): 17.3%.
On to `CCCN1CCc2cc(O)cc3c2[C@H]1Cc1ccc(O)c(O)c1-3`, for which the Potency was 2.51 µM (active).
Take `OC[C@@H](O)[C@H]1O[C@@H]2O[C@@H](C(Cl)(Cl)Cl)O[C@@H]2[C@H]1O`: the max response is -7.25%.
For the compound `CN1CC[C@@]2(C)c3cc(O)ccc3N(C)C12` (stereo not given in full), the Potency is 3.16 µM (active).
As to `O=C1CCCCC1CN1CCCCC1` (stereo not given), the max response was -0.825%.
With `CN[C@H]1C[C@@H](N)[C@H](O)[C@@H](O[C@@H]2O[C@H](CO)[C@H](O)[C@@H]3OC4(O[C@H]23)O[C@H](C(N)CO)[C@H](O)[C@H](O)[C@H]4O)[C@@H]1O` (stereo not given in full), the max response is -0.708% and -7.43%.
On to `C#CCN[C@H](C)Cc1ccccc1`, for which the max response is 19.2%.
As to `CCCSP(=O)(OCC)SCCC`, the max response was -10.7%.
On the same count and under the same terms, the same measure for `CC(=O)OC1CN2CCC1CC2` (stereo not given): -0.102%; for `CN1c2ccccc2C(NCCCCCCC(=O)O)c2ccc(Cl)cc2S1(=O)=O` (stereo not given): -8.42%.
Take `CC(C)NP(=O)(NC(C)C)OP(=O)(NC(C)C)NC(C)C`: the max response is 7.64%.
For the compound `O=c1[nH]c(=O)n(Cl)c(=O)n1Cl`, the max response was 6.71%.
Turning to `Clc1ccccc1Cl`, the max response is 10.6%.
On the same count and under the same terms, the same measure for `CCC1(c2ccccc2)C(=O)NC(=O)NC1=O`: 6%; for `CN1[C@H]2CC[C@@H]1[C@@H](C(=O)O)[C@@H](OC(=O)c1ccccc1)C2`: 17.6% and -3.85%.
